# Measurements from PubChem BioAssay.
# Active and inactive are the calls of the source. How the calls were made is not given here.
# Test system: Aerobactin synthetase IucA (Klebsiella pneumoniae hvKP1)
# Assay: IucA enzyme inhibition, primary screen, biochemical, Spectrum library (AID 1346200);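 further: 100% = wells without compound and 0% = wells lacking enzyme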
# Settings: malachite green pyrophosphate, A620, at 8 µM, stronger effect = lower value
row,SMILES,activity remaining
1,O=C(O)[C@H](O)[C@@](O)(Cc1ccc(O)cc1)C(=O)O,103% (inactive)
2,CCCN(CCC)C(=O)C(CCC(=O)O)NC(=O)c1ccccc1 (stereo not given),115% (inactive)
3,CC(=O)c1cc2c(cc1O)OC(C)(C)C=C2,96.6% (inactive)
4,CC(C(=O)O)c1ccc(C(=O)c2cccs2)cc1 (stereo not given),104% (inactive)
5,CC(=O)O[C@H]1C[C@@H](O)C(C)(C)C2C[C@@H](OC(C)=O)[C@]3(C)C(CC[C@@]4(C)[C@H](c5ccoc5)OC(=O)C5OC543)[C@]21C (stereo not given in full),104% (inactive)
6,CC(=O)OCC1=C(C(=O)O)N2C(=O)[C@@H](NC(=O)Cc3cccs3)[C@H]2SC1,109% (inactive)

# Test system: Aerobactin synthetase IucA (Klebsiella pneumoniae, hypervirulent)
# Assay: biochemical IucA inhibition screen of LOPAC library by absorbance (AID 1346212);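 further: 100% = no compound wells and 0% = no enzyme wells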
# Settings: IucA enzyme assay, absorbance (OD) readout; stronger effect = lower value; concentration not given here
row,SMILES,remaining activity
1,Cn1c(=O)c2c(ncn2C)n(C)c1=O,113% (inactive)
2,NCCCCN=C(N)N,111% (inactive)
3,CC1=C(/C=C/C(C)=C/C=C/C(C)=C\C(=O)O)C(C)(C)CCC1,85.8% (inactive)
4,CC(C)NCC(O)COc1cccc2[nH]ccc12 (stereo not given),116% (inactive)
5,OCCN1CCN(CCCN2c3ccccc3Sc3ccc(C(F)(F)F)cc32)CC1,93.9% (inactive)
6,CN(C)CCC=C1c2ccccc2CCc2ccccc21,106% (inactive)
7,NC(=O)c1cnccn1,80.6% (inactive)
8,CCCN(CCC)C(=O)C(CCC(=O)O)NC(=O)c1ccccc1 (stereo not given),99.4% (inactive)
9,CC(=O)OCC1=C(C(=O)O)N2C(=O)[C@@H](NC(=O)Cc3cccs3)[C@H]2SC1,117% (inactive)
